Records with an inconclusive call do not appear. Unmarked numbers belong to inactive results. Activity calls are given as the source filed them. The call rests on the fitted dose curve.
Potency means the concentration at half of the fitted maximal effect.

Sequence of Cytochrome P450 1A2 (Homo sapiens) (P05177 whole entry, looked up): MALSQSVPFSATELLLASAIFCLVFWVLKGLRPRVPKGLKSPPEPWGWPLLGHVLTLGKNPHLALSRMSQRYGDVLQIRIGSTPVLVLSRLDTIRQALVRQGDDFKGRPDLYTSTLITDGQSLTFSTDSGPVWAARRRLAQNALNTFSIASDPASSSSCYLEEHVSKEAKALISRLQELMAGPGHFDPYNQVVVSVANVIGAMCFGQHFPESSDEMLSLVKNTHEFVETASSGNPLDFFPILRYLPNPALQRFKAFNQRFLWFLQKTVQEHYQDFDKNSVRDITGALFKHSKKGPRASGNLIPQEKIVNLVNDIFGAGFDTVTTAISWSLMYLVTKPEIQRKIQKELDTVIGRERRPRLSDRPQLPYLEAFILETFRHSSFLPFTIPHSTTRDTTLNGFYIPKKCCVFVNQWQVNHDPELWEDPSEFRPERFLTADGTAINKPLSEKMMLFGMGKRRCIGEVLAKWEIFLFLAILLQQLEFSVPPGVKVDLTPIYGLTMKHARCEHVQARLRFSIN

This assay has as its target Cytochrome P450 1A2 (Homo sapiens) (UniProt P05177). Kind of assay: p450-cyp1a2 (AID 410).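 On activity change, negative = inhibition: -100% = full effect of reference inhibitor.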 The following applies: recombinant CYP1A2, luciferin-ME demethylation, luminescence; series mostly up to 57 µM; activity change, negative = inhibition: at the top concentration. The procedure: The P450 gene superfamily is involved in metabolism and the clearance of xenobiotics. This assay used human CYP1A2 to measure the demethylation of luciferin 6' methyl ether (Luciferin-ME; Promega-Glo) to luciferin. The luciferin is then measured by luminescence after the addition of a luciferase detection regeant. Luciferin-ME concentration in the assay was equal to its Km for CYP1A2.
NCGC Assay Protocol Summary:
Two uL of enzyme and substrate mix (final concentrations: 20nM CYP1A2, 100uM Luciferin-ME, 100mM KPO4) were dispensed into a white, solid bottom 1536-well microtiter plate. 23nL of compound was transferred by a pin tool. The plate was incubated at room temperature for 10 min. Two uL of an NADPH regeneration solution (Promega supplied reagent) was dispensed and the reaction was allowed to continue for 60 min at room temperature. Then the reaction was stopped by reconstituted detection reagent. After another 20 min of incubation the plate was read on the ViewLux (Perkin Elmer) at 60 sec exposure and 2x2 binning. This protocol was carried out with Promega-Glo reagents and further information can be found at http://www.promega.com/tbs/tb325/tb325.pdf. Data were normalized to the to AC100 inhibition (57 uM furafylline).
As to `O=C(Nc1ccccc1)N1CCCC2(CCN(C(=O)c3ccco3)CC2)C1`, the Potency is 20 µM (active).

Turning to `Cn1cc(-c2nc3cnc(N4CCOCC4)nc3n(C3CC3)c2=O)c2ccccc21`, the Potency is 3.16 µM (active).

As to `CN(C)C(=O)c1ccc(-c2cncnc2NCCc2cnc[nH]2)cc1`, the Potency was 12.6 µM (active).

Take `FC(F)(F)c1ccccc1-c1cc(N2CCNCC2)ncn1`: the Potency is 5.01 µM (active).

Turning to `COC(=O)N1CCC2(CCCN(C(=O)Nc3cccc(F)c3)C2)CC1`, the “activity change, negative = inhibition” value was 14%.

In the case of `Cn1cc(-c2nc3cnc(Oc4ccccc4)nc3n(C3CC3)c2=O)c2ccccc21`, the Potency is 5.01 µM (active).

On to `CN(Cc1ccco1)c1ncnc2ccc(-c3cccnc3)cc12`, for which the Potency was 0.316 µM (active).

For `CS(=O)(=O)N1CCC[C@@]2(CCN(c3ccccc3)C2)C1`, the Potency is 31.6 µM (active).

As for `O=c1c(-c2ccc(F)cc2)nc2cnc(N3CCOCC3)nc2n1Cc1cccs1`, the Potency is 12.6 µM (active).

Regarding `CN(C)c1ncc2nc(-c3cccc(C#N)c3)c(=O)n(CCC#N)c2n1`, the “activity change, negative = inhibition” value was -20.2%.

As to `COc1cccc(-c2ccc3ncnc(NCc4cccs4)c3c2)c1`, the Potency is 0.501 µM (active).

On to `COCCn1c(=O)c(-c2cccc(C#N)c2)nc2cnc(N(C)C)nc21`, for which the Potency was 2 µM (active).

For the molecule `O=C(c1csnn1)N1CCC2(CC1)CCN(c1ccccc1)CC2`, the Potency was 15.8 µM (active).

For the molecule `Cn1c(=O)c(-c2cc(F)cc(F)c2)nc2cnc(Oc3ccccc3)nc21`, the Potency was 2 µM (active).

Regarding `CN1CCN(c2ncc3nc(CCc4ccccc4)c(=O)n(Cc4ccc(F)cc4)c3n2)CC1`, the “activity change, negative = inhibition” value was -18.2%.

As to `CC(=O)NCCc1ccc(O)c(O)c1`, the “activity change, negative = inhibition” value is -2.4%.

As for `CCNc1ncc2nc(C)c(=O)n(CCC#N)c2n1`, the Potency is 12.6 µM (active).

For the molecule `CCNc1ncc2nc(-c3cn(C)c4ccccc34)c(=O)n(-c3ccccc3)c2n1`, the Potency was 15.8 µM (active).

Consider `CC(C)NC(=O)N1CCCC2(CCN(C(=O)c3ccncc3)CC2)C1`, for which the “activity change, negative = inhibition” value is -0.5%.

Turning to `CS(=O)(=O)N1CCC2(CCCN(c3ccncc3)C2)CC1`, the “activity change, negative = inhibition” value is -11.4%.

In the case of `CC(=O)N1CCC2(CC1)CN(c1ccccn1)C2`, the “activity change, negative = inhibition” value is 6.5%.

For the molecule `Cn1cccc1C(=O)N1CCC2(CC1)CCN(c1ccccc1)CC2`, the Potency was 12.6 µM (active).

With `N#CCCn1c(=O)c(-c2cccc(C#N)c2)nc2cnc(N3CCOCC3)nc21`, the Potency was 15.8 µM (active).

As for `COCCNc1ncnc2ccc(-c3cccnc3)cc12`, the Potency was 0.2 µM (active).

For the molecule `O=C(c1ccco1)N1CCC[C@@]2(CCN(Cc3nccs3)C2)C1`, the “activity change, negative = inhibition” value is -14.9%.

Take `Cc1ccccc1-c1ccc2ncnc(NC3CC3)c2c1`: the Potency was 0.126 µM (active).

On to `Clc1ccccc1-c1cncnc1NCc1cccs1`, for which the Potency was 3.98 µM (active).

`O=C(c1cc(C(F)(F)F)cc(C(F)(F)F)c1)N1CCC[C@@]2(CCN(Cc3nccs3)C2)C1`: the Potency is 20 µM (active).

Regarding `FC(F)(F)c1ccccc1-c1nc(NCCN2CCOCC2)c2ccccc2n1`, the Potency was 12.6 µM (active).

For `CCNc1ncc2nc(C)c(=O)n(-c3ccc(OC)cc3)c2n1`, the Potency is 15.8 µM (active).

Take `COc1cccc(Cn2c(=O)cnc3cncnc32)c1`: the Potency is 15.8 µM (active).

For the molecule `CS(=O)(=O)Nc1cccc(-c2ccc3ncnc(N4CCNCC4)c3c2)c1`, the Potency is 12.6 µM (active).

Turning to `CC(C)NC(=O)N1CCC2(CC1)CCN(S(C)(=O)=O)CC2`, the “activity change, negative = inhibition” value is -9%.

Regarding `CS(=O)(=O)N1CCC2(CCN(C(=O)Nc3cccc(F)c3)CC2)CC1`, the “activity change, negative = inhibition” value was -12.6%.

Consider `CS(=O)(=O)N1CCC2(CC1)CN(Cc1cc(C(F)(F)F)cc(C(F)(F)F)c1)C2`, for which the “activity change, negative = inhibition” value was 1.7%.

For the molecule `O=c1cnc2cncnc2n1Cc1ccccc1`, the Potency was 25.1 µM (active).

As to `O=C(c1ccco1)N1CCC2(CC1)CN(c1ccccc1)C2`, the “activity change, negative = inhibition” value is -12.3%.

`Cn1cc(-c2nc3cnc(N4CCNCC4)nc3n(C)c2=O)c2ccccc21`: the Potency was 15.8 µM (active).

Turning to `COc1ccc2[nH]cc(CCNc3ncnc4ccc(-c5cccnc5)cc34)c2c1`, the Potency is 0.0794 µM (active).

In the case of `Cc1noc(C)c1C(=O)N1CCC2(CCN(C(=O)Nc3ccccc3)CC2)CC1`, the “activity change, negative = inhibition” value is -8.7%.

(Values after PubChem BioAssay (NCATS).)
